Source: PubChem
Shown are actives, neighbours in structure and some others; about 2.8% of the full set was active somewhere.
KKLEB tox – reduces viability of KKLEB cystic fibrosis airway cells. AID 602141. KKLEB CF airway cells viability, ATPlite luminescence, overnight; active compounds read low; cells stimulated with P. aeruginosa culture filtrate. activity change (cytotoxicity), % at 5 µM. 0.36% of 360,000 active;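 active = corrected activity change at or below -50% at 5 µM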
HIF-2a block – inhibitors of HIF-2a | inhibition, % at 18.8 µM | AID 624352 | 0.72% of 360,000 active | 786-0 RCC cells HIF-2a reporter, luciferase luminescence, overnight;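 active = inhibition of the luminescence signal of 40% or more relative to plate controls, in a single-dose primary screen at 18.75 µM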
TRPM1 prom inh – inhibitors of MITF-driven TRPM1 promoter in melanoma cells. SK-MEL-5 TRPM1 promoter luciferase, 24 h. inhibition, % at 12.5 µM. 0.83% of 330,000 active. AID 488899;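 active = mean inhibition across replicates of 60% or more, whatever share of single replicates reaches that level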
CF NFkB inh – cystic fibrosis NF-kB activation inhibition; KKLEB NF-kB-GFP reporter, PAF-induced, GFP fluorescence overnight; inhibition, % at 5 µM; 0.86% of 360,000 active; AID 588850;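 active = at least 50% inhibition at 5 µM, scaled per plate between neutral and stimulator controls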;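 note: PAF is a Pseudomonas aeruginosa culture filtrate used as stimulus; plate controls were PAF-stimulated DMSO wells for no effect and unstimulated DMSO wells for full effect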
Shn3 3UTR inh – reduces Shn3 3'UTR luciferase signal in osteoblasts | Clone20 osteoblast Shn3 3'UTR firefly luciferase, 24 h | inhibition, % at 12.5 µM | 0.52% of 360,000 active;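 active = mean inhibition of at least 75% with every replicate also reaching 75%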;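 note: 0% = median of neutral control wells and 100% = pilot-screen positive control compound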
Peg3 prom inh – inhibitors of Peg3 promoter | HeLa PEG-Prom luciferase reporter, luminescence, overnight | 1.7% of 360,000 active | inhibition, % at 20 µM;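 active = inhibition of at least 50% at 20 µM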
* = called active by the depositor.

What do the screens show for `CN(C)c1ccc(C(=O)n2nnc3ccccc32)cc1`?
KKLEB tox: -36; HIF-2a block: -42; TRPM1 prom inh: -4; CF NFkB inh: 69*; Shn3 3UTR inh: 8; Peg3 prom inh: -20

Results for Cc1cc(C(=O)NC2CCCc3c2cnn3-c2ccc(C)c(C)c2)n(C)n1 (stereo not given) ?
KKLEB tox: -16; HIF-2a block: -5; TRPM1 prom inh: 40; CF NFkB inh: 16; Shn3 3UTR inh: 88*; Peg3 prom inh: 20

How did CC(SC(C)C(=O)NN=Cc1cccc(Cl)c1)C(=O)NN=Cc1cccc(Cl)c1 (stereo not given) do in these assays?
KKLEB tox: 11; HIF-2a block: 6; TRPM1 prom inh: 6; CF NFkB inh: -7; Shn3 3UTR inh: 30; Peg3 prom inh: 99*

Results for CC(=O)c1ccc(NC(=O)C(C)OC(=O)/C=C/c2ccco2)cc1 (stereo not given) ?
KKLEB tox: -1; HIF-2a block: 10; TRPM1 prom inh: 8; CF NFkB inh: -6; Shn3 3UTR inh: 88*; Peg3 prom inh: -33

What do the screens show for `O=C(/C=C/c1ccco1)Nc1ccccn1`?
KKLEB tox: -16; HIF-2a block: -109; TRPM1 prom inh: -8; CF NFkB inh: 29; Shn3 3UTR inh: -64; Peg3 prom inh: -105

How did O=C1c2ccccc2C(=O)c2c1ccc(C(=O)N1CCCCC1)c2NCCO do in these assays?
KKLEB tox: -11; HIF-2a block: -1; TRPM1 prom inh: 25; CF NFkB inh: 10; Shn3 3UTR inh: 10; Peg3 prom inh: 24

Results for Cc1ccc(NC(=O)/C=C\C(=O)NCC(=O)O)cc1 ?
KKLEB tox: 4; HIF-2a block: 6; TRPM1 prom inh: -3; CF NFkB inh: -4; Shn3 3UTR inh: -4; Peg3 prom inh: 9

Results for FC(F)Oc1ccc(NC(=S)NNc2ccnc3cc(Cl)ccc23)cc1 ?
KKLEB tox: 4; HIF-2a block: 10; TRPM1 prom inh: 69*; CF NFkB inh: -16; Shn3 3UTR inh: 6; Peg3 prom inh: 29

How did COc1ccccc1/C=N/NC(=O)CC(=O)NCCc1ccccc1 do in these assays?
KKLEB tox: 10; HIF-2a block: 12; CF NFkB inh: -6; Shn3 3UTR inh: 8; Peg3 prom inh: 16

What do the screens show for `COc1ccc(S(=O)(=O)N2CCCCC2c2cc(C(=O)N3CCOCC3)no2)cc1` (stereo not given)?
KKLEB tox: 16; HIF-2a block: -2; CF NFkB inh: -38; Shn3 3UTR inh: -30; Peg3 prom inh: 13

What do the screens show for `COCCCN1CN(S(=O)(=O)c2ccc(C)cc2C)c2nc3ccccc3nc21`?
KKLEB tox: -14; HIF-2a block: -24; TRPM1 prom inh: 5; CF NFkB inh: 8; Shn3 3UTR inh: 0; Peg3 prom inh: 10

Results for Cc1ccc(C(=O)NCCN(C)C)c(C)c1 ?
KKLEB tox: 3; HIF-2a block: -2; TRPM1 prom inh: 0; CF NFkB inh: -8; Shn3 3UTR inh: 8; Peg3 prom inh: 15

How did O=C(N/N=C/c1ccccc1C(=O)O)c1cccc(S(=O)(=O)N2CCOCC2)c1 do in these assays?
KKLEB tox: 29; HIF-2a block: 11; TRPM1 prom inh: 4; CF NFkB inh: -32; Shn3 3UTR inh: 4; Peg3 prom inh: -18

How did CCOC(=O)c1cccc2c1-c1ccccc1/C2=N/O do in these assays?
KKLEB tox: -31; HIF-2a block: 20; TRPM1 prom inh: 4; CF NFkB inh: 86*; Shn3 3UTR inh: 19; Peg3 prom inh: 8

What do the screens show for `COc1ccc2oc(C(=O)N3CCc4ccccc43)c(C)c2c1`?
KKLEB tox: -55*; HIF-2a block: -72; TRPM1 prom inh: -26; CF NFkB inh: -26; Shn3 3UTR inh: 23; Peg3 prom inh: -146

Results for O=C(Nc1ccc(C(=O)N2CCCCC2)cc1)[C@H]1O[C@@H](n2ccc(=O)[nH]c2=O)[C@H](O)[C@@H]1O ?
KKLEB tox: -18; HIF-2a block: 16; CF NFkB inh: -27; Shn3 3UTR inh: -20; Peg3 prom inh: 8

What do the screens show for `Cc1cc2c(NCc3ccccc3)ncnc2s1`?
KKLEB tox: -21; HIF-2a block: 8; TRPM1 prom inh: 8; CF NFkB inh: 37; Shn3 3UTR inh: 45; Peg3 prom inh: 18

How did COc1cc2c(cc1O)C(CSC)Cc1cc3c(cc1N(C)CC2)OCO3 (stereo not given) do in these assays?
KKLEB tox: -7; HIF-2a block: 8; CF NFkB inh: 12; Shn3 3UTR inh: 5; Peg3 prom inh: 19

Results for N#Cc1nc(NCC(F)F)nc(Nc2cc(F)cc(F)c2)n1 ?
KKLEB tox: 20; HIF-2a block: 8; TRPM1 prom inh: 75*; CF NFkB inh: 73*; Shn3 3UTR inh: 58; Peg3 prom inh: 107*

What do the screens show for `COC(=O)c1cc(=O)n(CCc2ccc(OC)cc2)c(=Nc2ccc(F)c(Cl)c2)s1`?
KKLEB tox: 0; HIF-2a block: 15; TRPM1 prom inh: 11; CF NFkB inh: 0; Shn3 3UTR inh: 9; Peg3 prom inh: 82*

What do the screens show for `CCOc1ccc(-c2c[n+]3c(n2-c2ccccc2)CCCCC3)cc1`?
KKLEB tox: -1; HIF-2a block: 14; TRPM1 prom inh: 43; CF NFkB inh: -7; Shn3 3UTR inh: 91*; Peg3 prom inh: 7

How did CN(C)CCCNc1nc2cc(-c3ccsc3)sc2c(=O)n1C do in these assays?
KKLEB tox: 0; HIF-2a block: -28; CF NFkB inh: -11; Shn3 3UTR inh: -22; Peg3 prom inh: -4

How did Cc1ccc(C(=O)Nc2nc(=O)[nH]s2)cc1 do in these assays?
KKLEB tox: 23; HIF-2a block: 1; TRPM1 prom inh: -14; CF NFkB inh: -23; Shn3 3UTR inh: -2; Peg3 prom inh: -15

How did Cc1cc(C)cc(NC(=O)CCc2nc3sc4c(c3c(=O)[nH]2)CCCC4)c1 do in these assays?
KKLEB tox: -5; HIF-2a block: 4; TRPM1 prom inh: 6; CF NFkB inh: -2; Shn3 3UTR inh: -44; Peg3 prom inh: 84*

How did C#CCn1c(=NC(=O)c2cc(Cl)sc2Cl)sc2cc(S(N)(=O)=O)ccc21 do in these assays?
KKLEB tox: 6; HIF-2a block: 5; TRPM1 prom inh: -11; CF NFkB inh: -13; Shn3 3UTR inh: 16; Peg3 prom inh: -9

How did Cc1ccc(NC(=O)c2cnc(N3CCN(c4ccccn4)CC3)c3ccccc23)c(Br)c1 do in these assays?
KKLEB tox: -17; HIF-2a block: 19; TRPM1 prom inh: 38; CF NFkB inh: -13; Shn3 3UTR inh: 59; Peg3 prom inh: 90*

Results for NC(=O)c1ccsc1NC(=O)c1ccc2c(c1)CCCC2 ?
KKLEB tox: -58*; HIF-2a block: -158; TRPM1 prom inh: 12; CF NFkB inh: -17; Shn3 3UTR inh: -32; Peg3 prom inh: -125
